FLuc modulator = counter-screen for miR-21 project: firefly luciferase inhibitors or activators. P08659. purified FLuc, Km substrates, luminescence inhibition. Potency, µM (titrated, usually from 57.5 µM), inactives show at the highest dose activity change, negative = inhibition, usual class: inhibitors. 360,000 tested, 6.9% active;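 note: plate controls were vehicle for no effect and reference inhibitor for full effect; nearly all actives have a fitted effect of over 55% in size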
Target sequence (P08659 whole entry, looked up): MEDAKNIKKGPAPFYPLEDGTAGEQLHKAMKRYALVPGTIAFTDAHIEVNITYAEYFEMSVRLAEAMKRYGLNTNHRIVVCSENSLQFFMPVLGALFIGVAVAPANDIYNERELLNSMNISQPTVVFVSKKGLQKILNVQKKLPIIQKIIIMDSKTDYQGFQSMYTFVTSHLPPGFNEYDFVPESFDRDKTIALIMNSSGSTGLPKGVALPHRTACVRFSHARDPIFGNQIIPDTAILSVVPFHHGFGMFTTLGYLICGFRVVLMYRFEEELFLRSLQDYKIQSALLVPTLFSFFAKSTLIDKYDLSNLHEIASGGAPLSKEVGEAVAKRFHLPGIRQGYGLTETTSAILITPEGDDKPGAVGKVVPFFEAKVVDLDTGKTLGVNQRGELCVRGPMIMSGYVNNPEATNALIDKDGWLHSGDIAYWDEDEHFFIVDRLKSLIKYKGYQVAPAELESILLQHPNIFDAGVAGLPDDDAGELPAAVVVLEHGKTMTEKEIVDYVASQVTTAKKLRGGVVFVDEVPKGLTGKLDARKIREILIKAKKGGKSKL
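Purified P. pyralis luciferase, 10 nM final, with Km-level 10 uM D-luciferin and 10 uM ATP in 50 mM Tris acetate pH 7.5, 10 mM Mg acetate, 0.01% Tween-20, 0.05% BSA; 6-point qHTS titration about 60 µM downward; luminescence read.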
NPC1 promoter act = NPC1 promoter activation; Huh7 NPC1 promoter luciferase reporter, 24 h; Potency, µM (doses to about 9.22 µM), without a hit: at the highest dose activation, actives largely listed as activators; 320,000 tested, 2.4% active; note: % of control where 0% means no effect; nearly all actives have a fitted effect of over 60% in size
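Luciferase expression driven by the NPC1 promoter was measured in stably transfected Huh7 cells after a 24 h compound incubation, using a luciferase reagent and a luminescence read.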
Luc counter = Kinase-Glo luciferase inhibition (counter-screen); Kinase-Glo luciferase, ATP luminescence, 8 min; Potency, µM (highest dose often 38.3 µM), for the others: at the top dose activity change, negative = inhibition, hits mostly inhibitors; 200,000 tested, 0.28% active; note: % is set by controls: 0 for no effect and ±100 for the full control effect; nearly all actives have a fitted effect of over 60% in size
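Recombinant Kinase-Glo luciferase, 10 uM ATP (linear range), luciferin; imidazole pH 7.2 / KCl / MgCl2 / Tween / BSA buffer; 8 min RT; luminescence.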
Rab9 prom act = activators of Rab9 promoter; Huh7 Rab9 promoter-luciferase reporter, luminescence, 24 h; Potency, µM (titrated, usually from 9.22 µM), for inactives: at the top dose activation, negative = inhibition, usual class: activators; 320,000 tested, 2.8% active; note: % of control where 0% means no effect; nearly all actives have a fitted effect of over 60% in size
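Huh7 reporter line, Rab9 promoter upstream of luciferase. Compound exposure 24 h at 37 °C in reduced-serum medium with 10% FBS. Read-out: luminescence.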
ELG1 genotox = induces genotoxicity in HEK293T cells with luciferase-tagged ELG1. HEK293T ELG1-luciferase reporter, luminescence, 16 h. Potency, µM (series often up to 46 µM), for inactives: at the top dose activity change, positive = activation, actives largely listed as activators. 330,000 tested, 1.3% active; note: % of control where 0% means no effect; nearly all actives have a fitted effect of over 60% in size
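Screening used a luciferase reporter fused to human ELG1 in HEK293T cells. Luminescence was read on a CCD plate imager after 16 hr exposure and 30 min ONE-Glo incubation.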
SMN2 splice enh = enhancers of SMN2 splice variant expression; 210,000 tested, 2.8% active; Potency, µM (doses to about 46.1 µM), for inactives: at the highest dose activity change, positive = activation, hits mostly activators; AID 1458; HEK293 SMN2-luciferase splicing reporter, luminescence, 30-36 h; note: % of control where 0% means no effect; nearly all actives have a fitted effect of over 55% in size
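HEK293 cells carry an SMN2 […]–luciferase reporter in which exon 7 inclusion puts luciferase in frame. Cells were plated 10-12 h before compound addition, then incubated 30-36 h at 37C. ONE-Glo luminescence was read; sodium butyrate at 4.5 mM final served as control.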
* marks the source's active call; other numbers are inactive results; ? = inconclusive; . = no result given; [ ] = remark or other dose. A selection: hits, their analogues and other compounds. The true share with any hit is near 7.5%. Calls come from the whole dose curve; as a rule, active = well fitted curve in the direction sought with a large enough effect; inconclusive = small, poorly fitted or top-dose-only effect, or another doubt; inactive = no such curve, though single readings can be large; an effect the other way counts as inactive or inconclusive. Potency is the fitted concentration of half-maximal effect.

SMILES	FLuc modulator	NPC1 promoter act	Luc counter	Rab9 prom act	ELG1 genotox	SMN2 splice enh
COc1ccc(-c2cc3nc4n(c(=O)c3s2)CCC4)cc1	0.601µM*	0.447µM*	?	0.501µM*	0.13µM*	0.631µM*
CCN(CC)c1ccc2cc(C(=O)NCc3ccc(F)cc3)c(=N)oc2c1	16.9µM*	2.8%	.	0.1%	-11.1%	.
Cc1cc(C(=O)Cn2ncc(Cl)c(Cl)c2=O)c(C)n1CC(F)(F)F	15.1µM*	-8.4%	0.9%	12.9%	-14.6%	?
Cc1ccc(Cn2c(C)c3cnn(CC(=O)NCCc4ccc(Cl)cc4)c(=O)c3c2C)cc1	-7.4%	.	.	.	.	2.7%
COc1cc(C2Nc3cc(Cl)c(S(N)(=O)=O)cc3S(=O)(=O)N2)cc(OC)c1OC (stereo unspecified)	2.3%	-1.1%	0.0%	-4.7%	2.0%	-11.6%
O=C(Cn1nc2n(c1=O)-c1ccccc1SC2)N/N=C/c1cccs1	1.3%	2.4%	.	-3.2%	0.0%	.
CC(=O)c1ccc(NC(=O)Nc2cccc3ccccc23)cc1	?	25.5%	.	?	?	.
CCOc1ccc(C2=Nc3ccc(Br)cc3C(c3ccc(N4CCOCC4)cc3)=NN2)cc1	23.9µM*	?	2.9%	?	?	?
CC1=C(C(=O)Nc2ccccc2)C(c2ccc(C(=O)O)cc2)n2ncnc2N1 (stereo unspecified)	-2.4%	.	.	.	.	.
Cc1cc(C)cc(NC(=O)c2cc(Cl)sc2Cl)c1	?	2.3%	1.1%	-0.9%	-0.9%	1.6%
Cc1cc(C)cc(NC(=O)C(=O)NCC(c2ccc3c(c2)OCO3)N2CCN(C)CC2)c1 (stereo unspecified)	1.8%	.	.	.	.	.
CCn1cc(C=C2C(=O)c3ccccc3C2=O)c2ccccc21	6.01µM*	1.3%	-4.3%	-2.1%	?	9.7%
CC(=O)c1ccc(NC(=O)NNS(=O)(=O)c2ccc([N+](=O)[O-])cc2)cc1	4.4%	0.3%	.	11.0%	1.1%	.
Cc1ccc2nc(-c3ccc(NC(=O)COc4ccc(Br)cc4Br)cc3)sc2c1	2.13µM*	.	.	.	.	2.82µM*
COc1ccc(NC(=S)Nc2cc(C)ccn2)c(OC)c1	2.69µM*	?	-0.1%	?	?	11.2µM*
CC(Oc1ccc(Cl)cc1Cl)C(=O)Nc1ccncc1 (stereo unspecified)	-2.3%	-1.6%	.	-4.0%	-12.4%	.
COc1ccc(NC(=O)CCSc2nc(-c3ccco3)cc(C(F)(F)F)n2)cc1	0.5%	.	.	.	.	-7.3%
CCn1cc2nc(SCc3ccccc3Cl)n(Cc3ccc(OC)cc3)c(=O)c2n1	-1.1%	.	.	.	.	.
COCCN(C(=O)C1CC1)c1nnc(-c2ccc(C)cc2)s1	?	15.8%	2.0%	11.0%	6.4%	-15.4%
Cc1ccc(O)c(N=CC2=C(O)c3ccccc3C2=O)c1	6.75µM*	?	-9.9%	?	?	25.1%
O=C(NCc1ccc2c(c1)OCO2)C1CCCN1C(=O)Nc1ccc(Cl)cc1 (stereo unspecified)	-0.2%	-3.6%	.	-2.7%	-0.1%	.
COc1ccc2cnn(CCOc3ccccc3)c(=O)c2c1OC	4.78µM*	0.794µM*	-8.6%	0.562µM*	?	11.2µM*
Cc1ccc(/C=N/NC(=O)NC2CCCCC2)o1	-19.8%	7.5%	1.7%	19.6%	7.6%	-5.9%
COc1ccccc1OCC(=O)Nc1cccc(-c2nc3ccccc3o2)c1	7.57µM*	2.1%	-3.1%	9.6%	-1.6%	5.8%
O=C(OCC(=O)c1c[nH]c2ccccc12)c1ccc(Br)o1	16.9µM*	3.6%	-4.5%	10.7%	5.5%	.
c1cncc(CN=C2Nc3ccccc3CS2)c1	-2.2%	6.1%	-6.8%	0.9%	-1.2%	6.7%
O=C(Nc1ccc2ncccc2c1)Nc1ccc2ncccc2c1	6.75µM*	?	-0.5%[7.66 µM]	27.4%	0.4%	1.4%[9.22 µM]
